What was measured:
[1] = target: T1, Ephrin type-A receptor 3 (Homo sapiens) (UniProt P29320); conditions: at 10 µM
T1 sequence (whole entry): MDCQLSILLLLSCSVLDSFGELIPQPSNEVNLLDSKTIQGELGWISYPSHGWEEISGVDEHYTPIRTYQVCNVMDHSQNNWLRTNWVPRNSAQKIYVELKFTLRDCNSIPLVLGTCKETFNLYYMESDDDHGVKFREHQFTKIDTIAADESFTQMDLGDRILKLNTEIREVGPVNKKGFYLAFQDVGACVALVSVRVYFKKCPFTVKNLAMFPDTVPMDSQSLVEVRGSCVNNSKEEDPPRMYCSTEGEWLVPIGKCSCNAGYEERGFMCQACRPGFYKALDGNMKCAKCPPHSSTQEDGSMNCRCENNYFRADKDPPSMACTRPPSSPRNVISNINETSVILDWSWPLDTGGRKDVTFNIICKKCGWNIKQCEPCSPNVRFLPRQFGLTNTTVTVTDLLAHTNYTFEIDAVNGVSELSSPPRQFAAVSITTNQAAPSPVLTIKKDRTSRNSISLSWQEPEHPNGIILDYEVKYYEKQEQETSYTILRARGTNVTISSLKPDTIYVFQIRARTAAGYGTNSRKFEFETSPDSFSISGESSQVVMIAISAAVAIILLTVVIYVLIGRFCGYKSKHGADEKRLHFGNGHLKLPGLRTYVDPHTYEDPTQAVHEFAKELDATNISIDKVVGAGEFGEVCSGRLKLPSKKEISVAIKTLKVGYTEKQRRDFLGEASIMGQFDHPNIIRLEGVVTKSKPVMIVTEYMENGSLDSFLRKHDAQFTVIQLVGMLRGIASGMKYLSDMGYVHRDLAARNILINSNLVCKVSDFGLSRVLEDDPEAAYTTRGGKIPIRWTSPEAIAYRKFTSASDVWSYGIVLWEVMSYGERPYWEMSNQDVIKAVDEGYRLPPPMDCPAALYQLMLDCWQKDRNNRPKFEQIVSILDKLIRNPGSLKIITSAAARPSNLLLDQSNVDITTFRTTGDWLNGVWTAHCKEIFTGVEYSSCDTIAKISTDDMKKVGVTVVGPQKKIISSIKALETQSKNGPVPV

[2] = target: Ephrin type-A receptor 4 (Homo sapiens) (UniProt P54764); conditions: at 10 µM
Sequence of Ephrin type-A receptor 4 (Homo sapiens) (P54764 whole entry): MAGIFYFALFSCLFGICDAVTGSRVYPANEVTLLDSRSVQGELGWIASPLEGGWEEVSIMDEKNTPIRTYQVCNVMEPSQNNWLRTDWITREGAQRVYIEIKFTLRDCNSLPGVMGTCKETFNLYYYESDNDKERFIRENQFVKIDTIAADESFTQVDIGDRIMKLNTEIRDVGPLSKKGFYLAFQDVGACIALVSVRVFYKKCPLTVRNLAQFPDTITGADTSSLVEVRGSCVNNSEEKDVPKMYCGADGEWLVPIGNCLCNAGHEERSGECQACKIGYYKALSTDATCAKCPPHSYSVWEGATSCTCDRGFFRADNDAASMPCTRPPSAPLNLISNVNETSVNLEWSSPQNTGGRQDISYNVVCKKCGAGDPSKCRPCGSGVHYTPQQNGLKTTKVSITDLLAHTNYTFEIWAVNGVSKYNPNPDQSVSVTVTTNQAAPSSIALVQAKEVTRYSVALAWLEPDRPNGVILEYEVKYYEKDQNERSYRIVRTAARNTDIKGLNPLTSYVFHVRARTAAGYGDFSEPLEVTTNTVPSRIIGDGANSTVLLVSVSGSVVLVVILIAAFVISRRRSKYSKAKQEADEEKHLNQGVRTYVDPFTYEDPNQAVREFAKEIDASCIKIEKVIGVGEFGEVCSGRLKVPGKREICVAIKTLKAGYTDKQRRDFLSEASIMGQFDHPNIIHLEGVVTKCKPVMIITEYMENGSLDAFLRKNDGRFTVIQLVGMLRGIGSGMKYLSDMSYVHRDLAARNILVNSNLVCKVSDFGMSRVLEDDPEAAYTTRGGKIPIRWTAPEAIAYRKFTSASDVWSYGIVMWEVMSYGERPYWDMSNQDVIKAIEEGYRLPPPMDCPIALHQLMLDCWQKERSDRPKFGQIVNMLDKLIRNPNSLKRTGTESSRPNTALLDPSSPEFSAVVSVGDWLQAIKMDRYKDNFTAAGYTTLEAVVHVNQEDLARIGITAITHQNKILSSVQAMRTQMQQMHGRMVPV

[3] = target: Ephrin type-A receptor 5 (Homo sapiens) (UniProt P54756); conditions: at 10 µM
Sequence of Ephrin type-A receptor 5 (Homo sapiens) (P54756 whole entry): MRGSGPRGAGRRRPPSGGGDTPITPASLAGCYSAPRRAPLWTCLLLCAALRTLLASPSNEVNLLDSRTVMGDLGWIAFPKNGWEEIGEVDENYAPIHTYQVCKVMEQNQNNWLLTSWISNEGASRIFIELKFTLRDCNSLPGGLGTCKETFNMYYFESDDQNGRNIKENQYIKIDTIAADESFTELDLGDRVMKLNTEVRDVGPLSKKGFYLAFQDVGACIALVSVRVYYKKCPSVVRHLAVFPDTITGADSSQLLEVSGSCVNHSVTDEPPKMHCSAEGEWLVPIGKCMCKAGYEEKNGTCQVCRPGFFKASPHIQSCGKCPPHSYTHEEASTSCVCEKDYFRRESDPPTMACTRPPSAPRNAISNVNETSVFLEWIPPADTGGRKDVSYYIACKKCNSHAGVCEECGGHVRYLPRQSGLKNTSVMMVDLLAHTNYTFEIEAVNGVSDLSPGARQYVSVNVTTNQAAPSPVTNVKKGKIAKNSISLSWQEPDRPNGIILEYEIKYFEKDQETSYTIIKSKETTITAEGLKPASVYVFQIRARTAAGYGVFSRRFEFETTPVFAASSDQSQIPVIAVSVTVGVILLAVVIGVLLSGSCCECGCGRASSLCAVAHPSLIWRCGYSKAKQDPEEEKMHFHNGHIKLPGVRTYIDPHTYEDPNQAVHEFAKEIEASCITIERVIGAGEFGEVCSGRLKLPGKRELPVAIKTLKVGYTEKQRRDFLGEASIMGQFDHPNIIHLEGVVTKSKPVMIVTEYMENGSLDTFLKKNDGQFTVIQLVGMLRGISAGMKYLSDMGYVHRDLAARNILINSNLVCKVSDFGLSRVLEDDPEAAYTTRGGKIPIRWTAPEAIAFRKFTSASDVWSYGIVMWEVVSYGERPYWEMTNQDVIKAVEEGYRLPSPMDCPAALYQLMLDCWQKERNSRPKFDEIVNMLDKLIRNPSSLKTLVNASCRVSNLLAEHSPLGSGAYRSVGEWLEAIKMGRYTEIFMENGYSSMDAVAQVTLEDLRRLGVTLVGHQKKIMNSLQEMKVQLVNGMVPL

[4] = target: Ephrin type-A receptor 7 (Homo sapiens) (UniProt Q15375); conditions: at 1 µM
Sequence of Ephrin type-A receptor 7 (Homo sapiens) (Q15375 28-998 limits assumed): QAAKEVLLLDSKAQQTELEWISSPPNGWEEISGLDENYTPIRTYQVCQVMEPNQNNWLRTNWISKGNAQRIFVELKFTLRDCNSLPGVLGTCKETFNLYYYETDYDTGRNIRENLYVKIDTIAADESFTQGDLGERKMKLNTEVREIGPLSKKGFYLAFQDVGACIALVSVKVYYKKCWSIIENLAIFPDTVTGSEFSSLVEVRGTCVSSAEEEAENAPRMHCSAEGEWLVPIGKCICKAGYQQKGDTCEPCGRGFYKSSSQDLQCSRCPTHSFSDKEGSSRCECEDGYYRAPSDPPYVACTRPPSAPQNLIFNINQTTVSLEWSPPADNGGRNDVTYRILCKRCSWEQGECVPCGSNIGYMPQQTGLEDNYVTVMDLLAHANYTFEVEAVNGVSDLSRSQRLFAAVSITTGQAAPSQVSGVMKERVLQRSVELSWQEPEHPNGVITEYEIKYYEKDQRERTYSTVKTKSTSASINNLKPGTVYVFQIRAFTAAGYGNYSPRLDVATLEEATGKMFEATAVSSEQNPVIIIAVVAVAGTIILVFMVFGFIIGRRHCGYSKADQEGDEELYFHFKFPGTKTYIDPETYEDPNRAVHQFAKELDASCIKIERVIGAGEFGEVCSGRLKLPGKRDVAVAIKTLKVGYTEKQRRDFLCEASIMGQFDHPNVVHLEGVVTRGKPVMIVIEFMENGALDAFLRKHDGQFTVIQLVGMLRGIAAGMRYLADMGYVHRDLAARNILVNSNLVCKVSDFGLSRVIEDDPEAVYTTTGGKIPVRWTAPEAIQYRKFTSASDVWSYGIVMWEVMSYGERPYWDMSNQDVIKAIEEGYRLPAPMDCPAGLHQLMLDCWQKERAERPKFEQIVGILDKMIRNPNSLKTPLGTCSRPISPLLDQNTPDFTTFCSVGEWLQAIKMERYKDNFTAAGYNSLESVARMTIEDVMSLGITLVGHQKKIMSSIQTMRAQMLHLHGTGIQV

[5] = target: Ephrin type-A receptor 7 (Homo sapiens) (UniProt Q15375); conditions: at 10 µM
[6] = target: T2, Ephrin type-A receptor 8 (Homo sapiens) (UniProt P29322); conditions: at 10 µM
T2 sequence (whole entry): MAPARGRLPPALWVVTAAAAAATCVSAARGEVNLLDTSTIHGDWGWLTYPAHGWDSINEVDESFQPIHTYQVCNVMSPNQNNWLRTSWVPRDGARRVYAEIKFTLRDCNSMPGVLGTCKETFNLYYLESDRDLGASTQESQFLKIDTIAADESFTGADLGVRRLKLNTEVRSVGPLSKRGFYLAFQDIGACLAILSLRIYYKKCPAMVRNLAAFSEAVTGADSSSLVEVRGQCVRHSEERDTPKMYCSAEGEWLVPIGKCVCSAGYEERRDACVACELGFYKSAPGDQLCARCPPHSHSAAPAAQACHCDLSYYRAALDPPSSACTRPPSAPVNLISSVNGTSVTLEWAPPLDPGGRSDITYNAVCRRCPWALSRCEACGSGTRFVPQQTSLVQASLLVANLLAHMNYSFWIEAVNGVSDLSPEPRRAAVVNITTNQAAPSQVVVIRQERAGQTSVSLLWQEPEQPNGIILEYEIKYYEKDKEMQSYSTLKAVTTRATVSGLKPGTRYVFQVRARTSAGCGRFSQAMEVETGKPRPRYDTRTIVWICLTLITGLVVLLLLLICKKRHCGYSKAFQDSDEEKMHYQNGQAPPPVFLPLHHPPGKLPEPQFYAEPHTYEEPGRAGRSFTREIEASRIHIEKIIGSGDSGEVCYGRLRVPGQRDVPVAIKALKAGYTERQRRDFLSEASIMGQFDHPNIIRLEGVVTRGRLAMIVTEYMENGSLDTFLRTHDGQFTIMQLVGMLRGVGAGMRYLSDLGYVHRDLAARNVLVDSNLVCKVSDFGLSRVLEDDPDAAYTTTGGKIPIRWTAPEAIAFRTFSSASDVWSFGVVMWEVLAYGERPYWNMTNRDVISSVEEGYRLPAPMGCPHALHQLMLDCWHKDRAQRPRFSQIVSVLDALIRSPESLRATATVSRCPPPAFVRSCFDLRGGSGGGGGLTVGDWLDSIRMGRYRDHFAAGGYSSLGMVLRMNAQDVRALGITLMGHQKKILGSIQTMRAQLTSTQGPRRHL

[7] = target: T3, Ephrin type-B receptor 1 (Homo sapiens) (UniProt P54762); conditions: at 10 µM
T3 sequence (whole entry): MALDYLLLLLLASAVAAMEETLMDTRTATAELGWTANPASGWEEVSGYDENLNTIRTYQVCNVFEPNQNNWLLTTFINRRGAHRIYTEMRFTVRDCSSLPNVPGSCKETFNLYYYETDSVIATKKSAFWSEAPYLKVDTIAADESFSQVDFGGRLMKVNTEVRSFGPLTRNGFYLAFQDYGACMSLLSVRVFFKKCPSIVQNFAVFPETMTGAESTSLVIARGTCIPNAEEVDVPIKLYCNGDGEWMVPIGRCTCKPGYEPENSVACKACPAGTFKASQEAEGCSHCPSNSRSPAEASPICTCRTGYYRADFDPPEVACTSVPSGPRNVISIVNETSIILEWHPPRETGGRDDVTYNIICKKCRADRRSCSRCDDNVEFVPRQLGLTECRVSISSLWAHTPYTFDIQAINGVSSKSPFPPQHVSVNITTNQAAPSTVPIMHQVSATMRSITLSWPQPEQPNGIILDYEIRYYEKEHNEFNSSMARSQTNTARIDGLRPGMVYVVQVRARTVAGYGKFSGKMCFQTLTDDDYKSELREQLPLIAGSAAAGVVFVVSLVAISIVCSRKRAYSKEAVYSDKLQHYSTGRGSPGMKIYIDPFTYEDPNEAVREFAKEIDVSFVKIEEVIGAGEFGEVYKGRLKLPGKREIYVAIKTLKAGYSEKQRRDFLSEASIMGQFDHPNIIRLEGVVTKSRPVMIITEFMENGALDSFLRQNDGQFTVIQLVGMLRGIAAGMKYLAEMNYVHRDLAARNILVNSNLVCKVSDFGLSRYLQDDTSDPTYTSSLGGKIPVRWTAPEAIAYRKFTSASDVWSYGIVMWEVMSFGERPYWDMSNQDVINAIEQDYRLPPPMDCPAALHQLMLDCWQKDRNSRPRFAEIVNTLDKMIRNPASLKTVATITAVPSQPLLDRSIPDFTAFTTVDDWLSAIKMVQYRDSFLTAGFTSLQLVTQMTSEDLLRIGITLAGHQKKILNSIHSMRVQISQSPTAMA

[8] = target: T4, Ephrin type-B receptor 2 (Homo sapiens) (UniProt P29323); conditions: at 1 µM
T4 sequence (whole entry): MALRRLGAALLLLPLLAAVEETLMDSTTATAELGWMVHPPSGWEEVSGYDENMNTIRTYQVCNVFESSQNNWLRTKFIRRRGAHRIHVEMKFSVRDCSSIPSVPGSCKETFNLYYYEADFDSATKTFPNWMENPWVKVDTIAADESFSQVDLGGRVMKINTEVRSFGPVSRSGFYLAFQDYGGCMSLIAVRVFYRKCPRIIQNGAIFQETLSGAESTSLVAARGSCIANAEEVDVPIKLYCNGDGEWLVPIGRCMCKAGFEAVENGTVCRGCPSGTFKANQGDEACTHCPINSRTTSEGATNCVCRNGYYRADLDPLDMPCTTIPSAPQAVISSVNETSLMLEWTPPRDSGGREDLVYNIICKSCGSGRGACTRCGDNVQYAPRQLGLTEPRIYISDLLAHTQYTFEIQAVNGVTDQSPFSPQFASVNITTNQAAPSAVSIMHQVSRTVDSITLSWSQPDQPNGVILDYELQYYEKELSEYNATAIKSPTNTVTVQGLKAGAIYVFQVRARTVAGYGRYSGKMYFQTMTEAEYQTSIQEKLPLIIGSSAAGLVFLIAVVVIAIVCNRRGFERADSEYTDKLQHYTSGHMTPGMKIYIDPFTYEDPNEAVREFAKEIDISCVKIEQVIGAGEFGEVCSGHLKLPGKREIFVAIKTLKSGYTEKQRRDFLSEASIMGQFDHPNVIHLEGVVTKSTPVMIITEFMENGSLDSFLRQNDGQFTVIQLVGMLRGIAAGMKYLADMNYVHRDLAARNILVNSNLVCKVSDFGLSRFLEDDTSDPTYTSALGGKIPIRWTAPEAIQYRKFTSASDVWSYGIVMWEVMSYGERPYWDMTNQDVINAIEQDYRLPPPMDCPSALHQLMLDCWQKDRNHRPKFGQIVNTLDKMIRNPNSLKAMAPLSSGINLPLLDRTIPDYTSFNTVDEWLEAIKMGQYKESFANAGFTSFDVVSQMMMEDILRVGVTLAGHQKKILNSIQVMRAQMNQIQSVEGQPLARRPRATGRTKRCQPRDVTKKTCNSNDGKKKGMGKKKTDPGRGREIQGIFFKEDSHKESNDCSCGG

[9] = target: T4, Ephrin type-B receptor 2 (Homo sapiens); conditions: at 10 µM
[10] = target: T5, Ephrin type-B receptor 3 (Homo sapiens) (UniProt P54753); conditions: at 1 µM
T5 sequence (whole entry): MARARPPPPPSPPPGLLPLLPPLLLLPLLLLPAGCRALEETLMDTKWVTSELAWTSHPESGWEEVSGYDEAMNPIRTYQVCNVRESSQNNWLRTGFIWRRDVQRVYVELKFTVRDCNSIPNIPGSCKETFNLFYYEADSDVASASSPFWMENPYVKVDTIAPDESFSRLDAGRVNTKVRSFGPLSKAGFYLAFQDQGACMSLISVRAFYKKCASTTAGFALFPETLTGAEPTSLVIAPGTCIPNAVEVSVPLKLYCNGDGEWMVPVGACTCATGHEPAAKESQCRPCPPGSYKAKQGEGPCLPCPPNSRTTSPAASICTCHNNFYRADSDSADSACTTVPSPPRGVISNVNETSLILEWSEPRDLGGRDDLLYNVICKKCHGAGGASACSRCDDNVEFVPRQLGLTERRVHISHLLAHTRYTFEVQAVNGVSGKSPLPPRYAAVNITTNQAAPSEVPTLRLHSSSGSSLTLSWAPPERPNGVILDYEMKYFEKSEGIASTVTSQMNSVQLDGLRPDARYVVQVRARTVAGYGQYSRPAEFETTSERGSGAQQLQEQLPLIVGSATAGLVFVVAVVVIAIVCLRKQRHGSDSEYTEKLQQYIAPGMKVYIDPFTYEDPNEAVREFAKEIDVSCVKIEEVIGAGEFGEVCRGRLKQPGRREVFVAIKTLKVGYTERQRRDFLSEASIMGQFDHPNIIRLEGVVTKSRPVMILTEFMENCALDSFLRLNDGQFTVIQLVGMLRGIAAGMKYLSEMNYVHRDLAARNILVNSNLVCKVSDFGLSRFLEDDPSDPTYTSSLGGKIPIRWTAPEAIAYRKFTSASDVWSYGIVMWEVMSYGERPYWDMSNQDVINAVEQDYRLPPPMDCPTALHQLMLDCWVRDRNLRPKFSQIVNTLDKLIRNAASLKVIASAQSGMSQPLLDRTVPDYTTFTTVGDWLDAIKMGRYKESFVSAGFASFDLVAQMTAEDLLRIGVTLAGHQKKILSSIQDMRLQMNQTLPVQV

[11] = target: T6, Ephrin type-B receptor 4 (Homo sapiens) (UniProt P54760); conditions: at 1 µM
T6 sequence (whole entry): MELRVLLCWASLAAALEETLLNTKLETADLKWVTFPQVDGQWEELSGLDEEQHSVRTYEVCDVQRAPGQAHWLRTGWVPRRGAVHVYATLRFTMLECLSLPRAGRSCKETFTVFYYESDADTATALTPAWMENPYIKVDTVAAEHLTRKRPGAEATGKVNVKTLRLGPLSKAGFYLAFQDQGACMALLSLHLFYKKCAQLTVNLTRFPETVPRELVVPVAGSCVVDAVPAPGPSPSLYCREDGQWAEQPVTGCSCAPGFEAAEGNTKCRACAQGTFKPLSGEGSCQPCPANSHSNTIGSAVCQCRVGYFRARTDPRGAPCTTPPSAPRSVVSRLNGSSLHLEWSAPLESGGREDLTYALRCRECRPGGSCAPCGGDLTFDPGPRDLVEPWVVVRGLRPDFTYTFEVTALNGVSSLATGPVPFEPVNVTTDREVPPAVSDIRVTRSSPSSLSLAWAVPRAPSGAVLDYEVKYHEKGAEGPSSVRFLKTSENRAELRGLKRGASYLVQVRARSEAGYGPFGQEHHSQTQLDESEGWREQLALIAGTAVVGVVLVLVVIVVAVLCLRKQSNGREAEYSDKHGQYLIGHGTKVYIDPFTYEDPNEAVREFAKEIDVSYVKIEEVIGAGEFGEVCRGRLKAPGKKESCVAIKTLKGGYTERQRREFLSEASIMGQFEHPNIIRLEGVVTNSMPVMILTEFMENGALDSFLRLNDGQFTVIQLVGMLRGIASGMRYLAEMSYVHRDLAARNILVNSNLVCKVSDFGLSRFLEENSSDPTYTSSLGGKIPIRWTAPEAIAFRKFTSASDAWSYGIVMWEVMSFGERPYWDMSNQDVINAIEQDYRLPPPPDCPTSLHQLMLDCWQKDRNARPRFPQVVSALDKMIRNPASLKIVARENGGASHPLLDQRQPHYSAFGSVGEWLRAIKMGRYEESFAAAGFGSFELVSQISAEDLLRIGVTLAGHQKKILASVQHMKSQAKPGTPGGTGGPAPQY

[12] = target: T6, Ephrin type-B receptor 4 (Homo sapiens); conditions: at 10 µM
[13] = target: Receptor tyrosine-protein kinase erbB-4 (Homo sapiens) (UniProt Q15303); conditions: at 1 µM
Sequence of Receptor tyrosine-protein kinase erbB-4 (Homo sapiens) (Q15303 whole entry): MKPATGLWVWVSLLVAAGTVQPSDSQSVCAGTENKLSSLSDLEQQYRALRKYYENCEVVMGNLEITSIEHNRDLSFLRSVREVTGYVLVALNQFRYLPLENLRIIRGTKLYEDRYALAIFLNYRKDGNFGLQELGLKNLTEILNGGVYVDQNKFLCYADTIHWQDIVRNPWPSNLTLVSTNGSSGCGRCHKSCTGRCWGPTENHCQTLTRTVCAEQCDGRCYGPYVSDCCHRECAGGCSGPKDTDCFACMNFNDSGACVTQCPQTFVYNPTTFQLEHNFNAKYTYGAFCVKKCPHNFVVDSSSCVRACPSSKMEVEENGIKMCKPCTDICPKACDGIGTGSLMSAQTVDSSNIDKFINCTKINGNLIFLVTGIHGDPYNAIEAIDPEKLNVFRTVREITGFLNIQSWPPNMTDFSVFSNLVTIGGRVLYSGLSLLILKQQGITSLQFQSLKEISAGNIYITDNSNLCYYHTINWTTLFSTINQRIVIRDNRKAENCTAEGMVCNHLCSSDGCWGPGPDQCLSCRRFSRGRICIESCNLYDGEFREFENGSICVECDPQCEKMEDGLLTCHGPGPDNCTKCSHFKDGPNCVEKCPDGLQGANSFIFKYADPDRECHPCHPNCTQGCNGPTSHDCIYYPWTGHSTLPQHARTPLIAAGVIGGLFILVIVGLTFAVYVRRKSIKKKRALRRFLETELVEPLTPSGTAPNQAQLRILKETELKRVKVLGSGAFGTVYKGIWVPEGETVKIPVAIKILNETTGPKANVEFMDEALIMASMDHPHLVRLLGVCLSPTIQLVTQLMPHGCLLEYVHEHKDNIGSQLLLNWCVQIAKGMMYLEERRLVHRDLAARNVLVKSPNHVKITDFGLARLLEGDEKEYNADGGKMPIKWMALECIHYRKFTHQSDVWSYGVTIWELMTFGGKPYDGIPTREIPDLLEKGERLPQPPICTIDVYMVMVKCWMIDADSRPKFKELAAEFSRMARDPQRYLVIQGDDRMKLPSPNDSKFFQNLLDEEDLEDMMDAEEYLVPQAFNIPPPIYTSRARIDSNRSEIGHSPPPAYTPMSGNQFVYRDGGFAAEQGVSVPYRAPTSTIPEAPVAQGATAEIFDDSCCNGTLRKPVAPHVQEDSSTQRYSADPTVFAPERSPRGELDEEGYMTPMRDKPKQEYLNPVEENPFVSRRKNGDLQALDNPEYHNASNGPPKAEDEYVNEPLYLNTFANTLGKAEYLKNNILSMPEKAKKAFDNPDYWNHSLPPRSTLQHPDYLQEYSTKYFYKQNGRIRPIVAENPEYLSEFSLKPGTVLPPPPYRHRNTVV

[14] = target: Receptor tyrosine-protein kinase erbB-4 (Homo sapiens) (UniProt Q15303); conditions: at 10 µM
[15] = target: Focal adhesion kinase 1 (Homo sapiens) (UniProt Q05397); conditions: at 1 µM
[16] = target: T2, Ephrin type-A receptor 8 (Homo sapiens); conditions: at 1 µM
[17] = target: T3, Ephrin type-B receptor 1 (Homo sapiens); conditions: at 1 µM
[18] = target: T5, Ephrin type-B receptor 3 (Homo sapiens); conditions: at 10 µM

SMILES	residual activity [1]	residual activity [2]	residual activity [3]	residual activity [4]	residual activity [5]	residual activity [6]	residual activity [7]	residual activity [8]	residual activity [9]	residual activity [10]	residual activity [11]	residual activity [12]	residual activity [13]	residual activity [14]	residual activity [15]	residual activity [16]	residual activity [17]	residual activity [18]
Cc1cc(Nc2nc(-c3ccccc3)nc3ccccc23)n[nH]1	8%	73%	33%	50%	6%	68%	17%	100%	48%	111% (inactive)	75%	20%	106%	45%	36%			
CC(=O)c1ccc(N2CCOCC2)cc1O	94%	104%	101%	101%	90%	93%	101%		106%	105% (inactive)			93%	107%		100%	93%	107%

— ChEMBL document CHEMBL2218924, “A broad activity screen in support of a chemogenomic map for kinase signalling research and drug discovery” (Biochem J, 2013)
